Test results taken from PubChem BioAssay AID504333 (National Center for Advancing Translational Sciences (NCATS), 2011).
About 16,000 (4.4%) of roughly 360,000 compounds were called active. Entries that show only a call come without a potency. Roughly 9% stayed inconclusive and do not appear here. Calls follow the shape of the dose curve; as a rule, active = well fitted inhibition curve with a large enough effect; inconclusive = small, poorly fitted or top-dose-only effect; inactive = no such curve, though single readings can be large or run the other way. Only a selection was taken, and actives are over-represented in it overall.

These molecules were tested against Bromodomain adjacent to zinc finger domain protein 2B (Homo sapiens) (UniProt Q9UIF8) (assay: qHTS Assay for Inhibitors of BAZ2B). Conditions: AlphaScreen BAZ2B-H3K14Ac peptide displacement; series mostly up to 114 µM.
Outline: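 Complex of BAZ2B and biotin-H3K14Ac (50 nM apiece) forms over 30 min at RT, then faces library compounds up to 110 uM for another 30 min; AlphaScreen beads added, 20 min dark incubation, luminescence read.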
Also: nearly all actives have a fitted effect of over 60% in size.
Potency is read from the fitted curve at half-maximal effect.

Sequence of Bromodomain adjacent to zinc finger domain protein 2B (Homo sapiens) (Q9UIF8 whole entry, looked up, the tested form may be a part): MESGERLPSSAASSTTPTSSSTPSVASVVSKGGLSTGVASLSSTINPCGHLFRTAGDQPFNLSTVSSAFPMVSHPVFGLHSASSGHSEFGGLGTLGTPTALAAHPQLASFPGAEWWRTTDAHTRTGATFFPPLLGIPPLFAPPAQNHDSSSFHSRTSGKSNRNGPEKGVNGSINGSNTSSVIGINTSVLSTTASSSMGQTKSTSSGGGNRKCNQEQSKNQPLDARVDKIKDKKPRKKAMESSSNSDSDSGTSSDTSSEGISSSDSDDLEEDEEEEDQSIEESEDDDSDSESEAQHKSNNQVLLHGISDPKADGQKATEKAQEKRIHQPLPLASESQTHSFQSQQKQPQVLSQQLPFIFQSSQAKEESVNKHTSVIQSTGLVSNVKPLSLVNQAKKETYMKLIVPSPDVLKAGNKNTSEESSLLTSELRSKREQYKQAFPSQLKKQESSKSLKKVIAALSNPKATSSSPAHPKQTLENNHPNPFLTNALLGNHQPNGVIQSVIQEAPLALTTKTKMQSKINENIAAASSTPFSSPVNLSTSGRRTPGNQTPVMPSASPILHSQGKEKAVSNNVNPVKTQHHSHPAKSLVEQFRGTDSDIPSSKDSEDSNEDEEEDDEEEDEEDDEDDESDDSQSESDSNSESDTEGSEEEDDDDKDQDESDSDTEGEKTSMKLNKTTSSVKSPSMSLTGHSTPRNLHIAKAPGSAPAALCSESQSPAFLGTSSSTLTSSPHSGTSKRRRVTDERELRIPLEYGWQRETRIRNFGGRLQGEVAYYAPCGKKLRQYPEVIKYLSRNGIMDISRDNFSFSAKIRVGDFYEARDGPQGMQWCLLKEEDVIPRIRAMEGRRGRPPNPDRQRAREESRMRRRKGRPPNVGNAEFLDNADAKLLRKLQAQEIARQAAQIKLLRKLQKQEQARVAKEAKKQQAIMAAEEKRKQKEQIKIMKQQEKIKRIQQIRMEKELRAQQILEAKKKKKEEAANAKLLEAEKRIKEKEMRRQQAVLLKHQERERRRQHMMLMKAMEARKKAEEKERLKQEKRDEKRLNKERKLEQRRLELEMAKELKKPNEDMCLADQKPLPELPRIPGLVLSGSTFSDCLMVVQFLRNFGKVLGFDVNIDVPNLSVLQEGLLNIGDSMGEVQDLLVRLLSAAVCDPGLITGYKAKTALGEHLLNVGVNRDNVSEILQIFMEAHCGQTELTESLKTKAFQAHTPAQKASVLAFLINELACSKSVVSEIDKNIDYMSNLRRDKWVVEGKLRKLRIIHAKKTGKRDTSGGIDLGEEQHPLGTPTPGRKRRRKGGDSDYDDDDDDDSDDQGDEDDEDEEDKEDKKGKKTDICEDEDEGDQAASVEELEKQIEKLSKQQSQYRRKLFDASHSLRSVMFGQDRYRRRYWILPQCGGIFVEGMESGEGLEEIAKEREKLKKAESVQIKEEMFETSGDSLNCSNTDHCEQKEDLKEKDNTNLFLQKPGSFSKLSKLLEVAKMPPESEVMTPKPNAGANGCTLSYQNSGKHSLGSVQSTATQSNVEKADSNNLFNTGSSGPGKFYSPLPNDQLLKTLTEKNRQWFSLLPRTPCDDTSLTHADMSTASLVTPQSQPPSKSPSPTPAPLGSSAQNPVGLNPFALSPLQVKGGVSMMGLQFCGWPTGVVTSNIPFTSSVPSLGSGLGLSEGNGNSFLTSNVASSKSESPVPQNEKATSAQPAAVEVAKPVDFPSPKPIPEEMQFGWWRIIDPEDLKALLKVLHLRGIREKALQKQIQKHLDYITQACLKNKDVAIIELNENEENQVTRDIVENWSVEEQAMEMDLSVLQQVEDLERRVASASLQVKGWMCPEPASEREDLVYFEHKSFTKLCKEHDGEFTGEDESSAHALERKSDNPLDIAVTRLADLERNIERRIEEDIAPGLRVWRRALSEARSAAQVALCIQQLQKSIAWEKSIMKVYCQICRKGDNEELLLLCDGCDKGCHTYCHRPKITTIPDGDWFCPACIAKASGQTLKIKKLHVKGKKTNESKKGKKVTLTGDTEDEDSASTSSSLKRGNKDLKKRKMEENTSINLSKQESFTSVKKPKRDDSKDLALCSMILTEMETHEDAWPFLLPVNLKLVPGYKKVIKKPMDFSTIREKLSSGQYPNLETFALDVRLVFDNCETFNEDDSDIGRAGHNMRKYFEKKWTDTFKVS

Compound | Potency
COc1ccc(-c2nc(CN3CCN(c4ncccn4)CC3)c(C)o2)cc1C | inactive
COc1cc(OC)cc(C(=O)OCC(=O)Nc2ccc(F)cc2F)c1 | inactive
O=C(CSc1nccn1Cc1ccc(F)cc1)NCc1ccccc1 | inactive
COC(=O)c1ccc2c(c1)N(CC(=O)Nc1ccc(C)c(C)c1)C(=O)c1ccccc1S2 | inactive
O=C(O)c1ccc(Cn2c(SCc3ccc(F)cc3)nc3ccncc32)cc1 | inactive
CCOC(=O)c1cc(-c2ccc(OC)c(S(=O)(=O)Nc3ccc(OC)cc3OC)c2)on1 | inactive
C=C1c2c(Cl)ccc(O)c2C(O)=C2C(=O)[C@]3(O)C(O)=C(C(N)=O)C(=O)[C@@H](N(C)C)[C@@H]3[C@@H](O)C12 (some centres undefined) | 2.82 µM (active)
c1ccc(-c2ccccc2OCCN2CCCCC2)cc1 | 50.1 µM (active)
COc1ccc(NC(=O)Cn2c(=O)cc(C)c3c(C)nn(-c4cccc(Cl)c4C)c32)cc1OC | inactive
Cc1ccc2cccc(NC(=O)c3ccc(OC(C)C)cc3)c2n1 | inactive
COc1ccccc1N1CCN(Cc2cc(OC)c3c(c2)OCO3)CC1 | inactive
CC(=O)Nc1cccc(/C(C)=N/NC(=O)c2c(-c3ccccc3Cl)noc2C)c1 | inactive
CCN1C(=O)/C(=C2\SC(N3CCCCC3)=NC2=O)c2ccccc21 | 39.8 µM (active)
CCCC(=O)C1=C(N(C)c2ccccc2)CC(C)(C)C(C(=O)OC)C1=O (centres undefined) | inactive
CC1=CC(C)(C)Nc2ccc(OC(=O)C(Cc3ccccc3)N3C(=O)C4CCCCC4C3=O)cc21 (centres undefined) | inactive
COc1ccc(CCNC(=O)c2ccc3c(c2)sc2nc(-c4ccc(C)cc4)cn23)cc1OC | inactive
COc1ccc(OC)c(NC(=O)CCN2CCC(C)CC2)c1 | inactive
CCCOc1ccccc1C1CC(=O)Nc2cc3c(cc21)OCO3 (centres undefined) | 28.2 µM (active)
O=C(CN1C(=O)C2C3C=CC(C3)C2C1=O)NCCc1ccccc1Cl (centres undefined) | inactive
CCn1cc(C(=O)OCC(=O)Nc2cc(C)cc(C)c2)c(=O)c2ccc(C)nc21 | inactive
O=C(NCCCN1CCOCC1)c1cc2c(s1)CCC2 | inactive
COC(=O)COc1ccc2c(c1C)O/C(=C\c1ccco1)C2=O | 50.1 µM (active)
CCn1c2ccccc2c2cc(NC(=O)COC(=O)c3ccccc3Br)ccc21 | inactive
Cc1cccc(COc2ccccc2/C=N/Nc2ccc([N+](=O)[O-])cc2)c1 | inactive

Compound | Potency
Cc1ccc(OCCCC(=O)Nc2ccc(S(=O)(=O)Nc3cc(C)nc(C)n3)cc2)cc1 | inactive
CCCCn1c(=O)c(CCC(=O)OCC(=O)Nc2ccc(C)c(Cl)c2)nc2ccccc21 | inactive
O=C(CCC1CCCN(Cc2ccc(O)c(Cl)c2)C1)NCc1ccccc1F (centres undefined) | inactive
CCCS(=O)(=O)Nc1cccc(-c2cn3ccsc3n2)c1 | inactive
Cc1cc(C)c2oc(C(=O)Nc3ccc(S(=O)(=O)N4CCCCCC4)cc3)cc(=O)c2c1 | inactive
O=C(c1cccs1)c1cn(CCOc2ccc(Cl)cc2)c2ccccc12 | inactive
Cc1ccc(C2CCN(C(=O)c3cnn(-c4ccccc4Cl)c3C3CCN(C(=O)OC(C)(C)C)CC3)C2)cc1 (centres undefined) | inactive
Nc1ccc(-c2sc(N)nc2-c2ccccc2)cc1 | 50.1 µM (active)
COc1ccc(NC(=O)CSc2nc(C)cs2)cc1 | inactive
CCS(=O)(=O)N1CCc2cc(C(=O)NCc3ccc(C)cc3)ccc21 | inactive
CCOc1ccc(C2C(C#N)=C(N)N(N(C)C)C3=C2C(=O)CCC3)cc1 (centres undefined) | inactive
COc1ccc(S(=O)(=O)N(CC(=O)N/N=C/c2ccccc2C(=O)O)c2ccccc2OC)cc1 | inactive
CCn1c2ccccc2c2cc(NC(=O)CNC)ccc21 | 56.2 µM (active)
Cc1nc(Nc2ccc3c(c2)OCCO3)c2nnn(Cc3ccccc3Cl)c2n1 | inactive
COc1ccc(CNC(=O)c2cc3c(s2)-c2ccccc2OC3)cc1 | inactive
N#Cc1c(-c2ccccc2)c(-c2ccccc2)n[nH]c1=O | inactive
COc1ccccc1CNC(=O)CCCCn1c(=O)c2ccccc2n(CC(=O)Nc2cc(Cl)ccc2C)c1=O | inactive
O=C(c1ccccc1F)N1CCC(c2nc3c(nnn3Cc3cccc(F)c3)c(=O)[nH]2)CC1 | inactive
O=C(CNCc1ccco1)Nc1cc(S(=O)(=O)N2CCOCC2)ccc1N1CCCC1 | 50.1 µM (active)
O=C(CC(NCc1cccnc1)C(=O)O)Nc1ccc(O)cc1 (centres undefined) | inactive
CCOC(=O)c1sc(=S)n(-c2cccc(OC)c2)c1N | 50.1 µM (active)
O=C(CSc1nc2nccnc2c(=O)n1CCc1c[nH]c2ccccc12)Nc1ccccc1F | inactive
CCCCOc1ccc(Cn2c(=O)oc3ccc(C)cc32)cc1OC | inactive
O=c1c2ccccc2ncn1/N=C/c1ccccc1 | inactive

Compound | Potency
NC(=O)CSc1c[nH]c2ccccc12 | inactive
COc1ccc(CCNC(=O)c2ccc(-n3c(C)cc4c3CCCC4)cc2)cc1OC | inactive
COc1ccc(NC(=O)CCNS(=O)(=O)c2ccc3c(c2)CCCC(=O)N3)cc1Cl | inactive
Cc1cccc(-n2c(N)c(C(=O)N3CCN(C)CC3)sc2=S)c1 | inactive
Cc1ccc(NC(=O)c2cccs2)cc1S(=O)(=O)N(C)C | inactive
COc1ccccc1N(CC(=O)N/N=C(\C)c1ccccc1O)S(=O)(=O)c1ccc(C)cc1 | 50.1 µM (active)
O=C(NC1(C(F)(F)F)N=C(c2ccccc2)N(C2CCCCC2)C1=O)c1ccccc1F (centres undefined) | inactive
COc1ccc(CCNC(=O)C(=O)NCC2OCCN2S(=O)(=O)c2ccc(F)cc2)cc1OC (centres undefined) | inactive
COc1ccccc1CN1CCCC(N2CCN(c3ccc(F)cc3)CC2)C1 (centres undefined) | inactive
Cc1ccccc1NC(=O)CN1C(=O)C(C)(C)c2ccccc21 | inactive
CCOC(=O)N1CCc2c(sc3c2c(=O)n(-c2ccc(CC)cc2)c(=O)n3C)C1 | inactive
CCN(CC)CCNC(=O)c1cc2c(=O)oc3ccc(C)cc3c2s1 | inactive
COc1cccc(CNC(=O)c2ccc3c(Cl)c4c(nc3c2)CCCC4)c1 | inactive
COc1ccc(OCC(=O)Nc2ccc(N3CCC(C)CC3)cc2)cc1 | inactive
O=C1CCCC(O)=C1N=Nc1ccc(S(=O)(=O)N2CCOCC2)cc1 | 79.4 µM (active)
COc1cccc(C2C(C(=O)Nc3ccc(C)cc3C)=C(C)Nc3c(C(=O)Nc4ccccc4)cnn32)c1 (centres undefined) | inactive
Fc1ccccc1OCCCCn1cncn1 | inactive
Cc1ccc(S(=O)(=O)n2nc(-c3ccc(Cl)cc3)nc2NCc2ccccc2)cc1 | inactive
COc1cccc(C(=O)Nc2ccc(N3CCCC3)cc2)c1 | 31.6 µM (active)
COc1ccc(Cc2nc3ccc(C(=O)NCc4ccc(OC)cc4OC)cc3o2)cc1 | inactive
O=C(Cn1c(=O)n(Cc2ccccc2)c(=O)c2sc3ccccc3c21)Nc1ccccc1F | inactive
COc1ccccc1CN1CCN(Cc2cc(OC)c(OC)cc2OC)CC1 | 50.1 µM (active)
O=C(Nc1nnc(C2CC2)s1)c1cc(Cl)sc1Cl | inactive
Cc1cc(C=O)c(C)n1-c1ccc(NC2CCCCC2)c([N+](=O)[O-])c1 | 10 µM (active)

Compound | Potency
Cc1cc(F)ccc1NS(=O)(=O)c1ccc(-n2cccn2)cc1 | inactive
COc1ccccc1Nc1nc(N)nc(CN(C)C2CCCCC2)n1 | 10 µM (active)
O=C(c1ccc2c(c1)N(Cc1ccccc1)C(=O)c1ccccc1S2(=O)=O)N1CCC(Cc2ccccc2)CC1 | inactive
CCN(CC)CCC(c1ccc2c(c1)OCO2)c1c(OC)cc(OC)c2c(-c3ccccc3)cc(=O)oc12 (centres undefined) | inactive
O=Cc1c(Nc2ccccc2Cl)nc2ccccn2c1=O | 50.1 µM (active)
O=C(NCc1ccccc1)c1cc(-c2cccc(Cl)c2)on1 | inactive
Cc1ccc2nc(COc3cccc(NC(=O)c4ccccc4Cl)c3)cc(=O)n2c1 | inactive
COc1cccc(C(=O)N(Cc2cccc(Cl)c2)Cc2ccco2)c1 | inactive
COC(=O)C1=C(C)NC(=O)CC1c1ccccc1OC (centres undefined) | inactive
O=C(c1ccncc1)N1CCN(c2ccc3ccccc3n2)CC1 | inactive
COc1cc(-n2c(C)nc3cc(C(=O)NCc4ccco4)ccc32)cc(OC)c1OC | 56.2 µM (active)
CC1CCN(CC(O)COc2ccc(C(=O)c3ccccc3)cc2)CC1 (centres undefined) | inactive
Cc1nn(-c2ccccn2)c2c1C(c1ccncc1)C1=C(CC(C)(C)CC1=O)N2 (centres undefined) | inactive
CC(C)CNC(=O)C(=O)Nc1ccc(N(C)C)cc1 | inactive
O=C(CCCN1C(=O)/C(=C\c2ccco2)SC1=S)Nc1cccc2ccccc12 | 44.7 µM (active)
CC(=O)N/N=C/c1cc2c(cc1[N+](=O)[O-])OCO2 | inactive
O=C(NCCCn1ccnc1)c1cc(Br)c(Br)s1 | inactive
CC1CCN(c2nc3ccc(C(=O)N4CCN(c5ccccc5)CC4)cc3s2)CC1 | inactive
CCOc1ccc(C2C(=O)N(C3CCCCC3)CC(=O)N2CCC2=CCCCC2)cc1OC (centres undefined) | inactive
CCOc1ccc(N(CC)C(=O)c2noc3c2COc2ccc(C)cc2-3)cc1 | inactive
COc1ccc(-c2nnc(SCC(=O)Nc3ccc(C(C)C)cc3)nc2-c2ccc(OC)c(OC)c2)cc1OC | inactive
CCCCc1nc2ccccc2c(NC(=O)CN2CCN(C)CC2)c1CCC | 50.1 µM (active)
